Activity calls are given as the source filed them.

Test [1] concerns PRMT1 (protein arginine N-methyltransferase 1). Description: PRMT1 binders on small-molecule microarrays, primary screen, biochemical, small-molecule microarray, 635 nm fluorescence (AID 1088).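 Note: binding of Prmt1 protein to compounds spotted on small-molecule microarray slides.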 The following applies: small-molecule microarray binding, higher = more signal.
Test [2] in a line: yeast growth modulation, basal conditions, primary screen, YJM789 clinical isolate, OD600, 24 h (AID 1089).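 Note: growth of clinical yeast isolate S. cerevisiae YJM 789 seeded 1000 cells per well; test concentration not given here.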 The settings on record: S. cerevisiae YJM789 growth, higher = more signal, called active from +8 up or from −8 down.
The nature of test [3]: fission yeast growth modulation, primary screen, strain 972, OD600, 24 h, no modulator (AID 1090).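 Note: basal condition with compound alone and no growth modifier present; test concentration not given here.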 The settings on record: S. pombe 972 growth, higher = more signal, called active from +8 up or from −8 down.
Test [4] can be described thus: S. cerevisiae growth modulation with rapamycin, primary screen, strain BY4716, OD600, 96 h (AID 1091). Note: test concentration not given here. The following applies: higher = more signal, called active from +8 up or from −8 down.
Test [5] has as its target Torsin-1A-interacting protein 2 (Homo sapiens) (UniProt Q8NFQ8). In words: LULL1 binders on small-molecule microarray, primary screen, cell lysate, human LULL1 lysate, 635/667 nm fluorescence (AID 1092).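 Note: probe is lysate of COS7 cells overexpressing human LULL1; score merges per-feature 667 nm fluorescence with signal-to-noise.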 The following applies: hLULL1 lysate binding, 635 nm fluorescence, higher = more signal.
Test [6] is described as follows: E. coli growth modulation, two-sided OD650, primary screen, E. coli filamentation project, strain DRC41, 24 h (AID 1093).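 Note: MC1000 strain lacking acrAB efflux and sulA so SOS filamentation is blocked; test concentration not given here.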 The following applies: OD650, 24 h, higher = more signal, called active from +8 up or from −8 down.
Test [7] in a line: small-molecule microarray binders of probe aLefty2, primary screen, biochemical, biotinylated probe, 635/667 nm fluorescence (AID 1094).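 Note: score merges spot fluorescence near 667 nm with spot signal-to-noise ratio.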 The settings on record: higher = more signal.
Test [8] concerns Noggin (protein binding on small-molecule microarray). In words: Noggin binders on small-molecule microarray, primary screen, biochemical, 635/667 nm fluorescence (AID 1095).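 Note: score merges 667 nm feature fluorescence with signal to noise over triplicate slides.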 The following applies: 635 nm fluorescence, higher = more signal.
In test [9] the target is Neurogenic locus notch homolog protein 3 (Homo sapiens) (UniProt Q9UM47). In words: NOTCH3 binders on small-molecule microarray, primary screen, biochemical, 635/667 nm fluorescence (AID 1096). The following applies: NOTCH3 binding, 635 nm fluorescence, higher = more signal.
Chain of Neurogenic locus notch homolog protein 3 (Homo sapiens) (Q9UM47 whole entry, looked up): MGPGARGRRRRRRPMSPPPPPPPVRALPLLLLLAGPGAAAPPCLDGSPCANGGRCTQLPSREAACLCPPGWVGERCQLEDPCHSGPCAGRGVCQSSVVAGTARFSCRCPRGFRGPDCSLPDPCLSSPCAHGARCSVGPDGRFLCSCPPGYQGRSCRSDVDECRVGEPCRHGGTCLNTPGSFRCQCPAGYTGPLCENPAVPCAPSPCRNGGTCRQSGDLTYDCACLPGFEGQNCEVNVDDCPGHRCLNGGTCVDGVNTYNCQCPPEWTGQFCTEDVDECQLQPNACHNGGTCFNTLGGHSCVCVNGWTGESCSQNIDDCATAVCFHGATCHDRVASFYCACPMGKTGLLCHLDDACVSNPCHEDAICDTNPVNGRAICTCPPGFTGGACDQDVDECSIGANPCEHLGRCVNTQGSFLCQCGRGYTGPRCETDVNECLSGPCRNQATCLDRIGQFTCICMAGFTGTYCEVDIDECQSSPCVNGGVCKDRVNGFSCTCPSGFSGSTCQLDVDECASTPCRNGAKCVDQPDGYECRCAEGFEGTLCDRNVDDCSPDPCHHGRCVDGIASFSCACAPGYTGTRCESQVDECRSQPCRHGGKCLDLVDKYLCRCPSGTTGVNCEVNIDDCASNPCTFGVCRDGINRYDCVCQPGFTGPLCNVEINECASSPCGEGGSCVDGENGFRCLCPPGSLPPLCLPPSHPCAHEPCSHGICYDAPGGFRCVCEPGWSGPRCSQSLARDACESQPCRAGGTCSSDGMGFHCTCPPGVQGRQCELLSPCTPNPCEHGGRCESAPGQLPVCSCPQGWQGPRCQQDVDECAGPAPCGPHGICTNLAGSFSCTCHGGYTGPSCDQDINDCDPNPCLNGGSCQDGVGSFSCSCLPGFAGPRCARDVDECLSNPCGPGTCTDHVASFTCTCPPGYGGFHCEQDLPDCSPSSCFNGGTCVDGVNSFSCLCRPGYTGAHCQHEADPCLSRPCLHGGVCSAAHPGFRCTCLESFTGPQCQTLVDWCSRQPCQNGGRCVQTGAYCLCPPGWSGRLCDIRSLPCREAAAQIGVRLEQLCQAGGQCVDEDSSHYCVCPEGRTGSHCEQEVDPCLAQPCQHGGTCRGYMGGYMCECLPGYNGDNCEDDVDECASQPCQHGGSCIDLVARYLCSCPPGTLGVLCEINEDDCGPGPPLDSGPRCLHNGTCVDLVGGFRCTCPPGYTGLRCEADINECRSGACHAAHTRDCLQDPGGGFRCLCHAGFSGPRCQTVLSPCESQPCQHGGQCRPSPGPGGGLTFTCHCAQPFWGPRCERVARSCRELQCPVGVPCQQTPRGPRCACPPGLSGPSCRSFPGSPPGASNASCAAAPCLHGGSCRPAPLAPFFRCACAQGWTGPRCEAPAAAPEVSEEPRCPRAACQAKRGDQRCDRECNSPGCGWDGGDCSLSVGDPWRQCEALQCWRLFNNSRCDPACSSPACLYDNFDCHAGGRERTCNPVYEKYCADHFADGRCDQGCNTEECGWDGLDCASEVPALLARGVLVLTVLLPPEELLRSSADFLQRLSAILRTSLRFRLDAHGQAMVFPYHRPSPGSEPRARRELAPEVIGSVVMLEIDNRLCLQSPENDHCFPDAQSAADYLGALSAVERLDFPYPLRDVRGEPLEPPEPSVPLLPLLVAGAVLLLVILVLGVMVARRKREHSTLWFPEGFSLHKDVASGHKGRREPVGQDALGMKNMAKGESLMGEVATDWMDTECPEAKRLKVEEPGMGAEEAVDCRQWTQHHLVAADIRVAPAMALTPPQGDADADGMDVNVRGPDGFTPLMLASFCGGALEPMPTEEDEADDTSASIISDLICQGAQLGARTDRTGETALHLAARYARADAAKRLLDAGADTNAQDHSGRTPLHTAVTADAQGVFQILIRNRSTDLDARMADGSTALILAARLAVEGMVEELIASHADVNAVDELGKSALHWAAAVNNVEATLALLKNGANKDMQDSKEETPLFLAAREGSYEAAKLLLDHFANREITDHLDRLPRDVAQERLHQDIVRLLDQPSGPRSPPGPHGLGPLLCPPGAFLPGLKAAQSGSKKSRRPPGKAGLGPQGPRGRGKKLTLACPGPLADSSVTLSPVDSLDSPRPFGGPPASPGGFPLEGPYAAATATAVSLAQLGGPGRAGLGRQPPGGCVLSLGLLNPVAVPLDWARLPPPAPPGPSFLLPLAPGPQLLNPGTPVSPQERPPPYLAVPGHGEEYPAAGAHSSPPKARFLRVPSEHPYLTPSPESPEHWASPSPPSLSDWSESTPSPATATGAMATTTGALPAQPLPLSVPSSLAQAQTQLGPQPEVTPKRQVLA
A short description of test [10]: small-molecule microarray binders of probe aEGFR, primary screen, biochemical, biotinylated probe, 635/667 nm fluorescence (AID 1097).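 Note: probe is a biotinylated anti-EGFR antibody binding compounds printed on slides; score combines fluorescence near 667 nm and signal to noise of each spot.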 The settings on record: higher = more signal.
Test [11] deals with Plasmodium falciparum Sir2 (PF13_0152, Sir2A). Description: pfSir2 binders on small-molecule microarrays, primary screen, biochemical, small-molecule microarray, 635 nm fluorescence (AID 1098).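 Note: score merges spot fluorescence intensity with its signal-to-noise ratio.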 The following applies: small-molecule microarray binding, fluorescence 635 nm; higher = more signal.
Test [12] can be described thus: small-molecule microarray binders of probe aDKK1, primary screen, biochemical, biotinylated probe, 635/667 nm fluorescence (AID 1099).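 Note: score merges 667nm spot fluorescence with signal to noise across triplicate slides; reference of the scale not given here.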 The settings on record: higher = more signal.
The nature of test [13]: small-molecule microarray binders of probe aCHRDL2, primary screen, biochemical, biotinylated probe, 635/667 nm fluorescence (AID 1100). The settings on record: higher = more signal.
Test [14] in a line: splicing luciferase reporter signal modulators, primary screen, spliceosome inhibition project, cell-based, HEK293, splice +/- reporter (AID 1101).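 Note: HEK293 cells carrying a splicing-competent luciferase reporter gene; test concentration not given here.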 The settings on record: luminescence, 24 h, higher = more signal, called active from +8 up or from −8 down.
The target of test [15] is Fibroblast growth factor 10 (Homo sapiens) (UniProt O15520). Description: FGF10 binders on small-molecule microarrays, primary screen, biochemical, small-molecule microarray, 635 nm fluorescence (AID 1102). The following applies: FGF10 binding, fluorescence 635 nm, higher = more signal.
Chain of Fibroblast growth factor 10 (Homo sapiens) (O15520 whole entry, looked up): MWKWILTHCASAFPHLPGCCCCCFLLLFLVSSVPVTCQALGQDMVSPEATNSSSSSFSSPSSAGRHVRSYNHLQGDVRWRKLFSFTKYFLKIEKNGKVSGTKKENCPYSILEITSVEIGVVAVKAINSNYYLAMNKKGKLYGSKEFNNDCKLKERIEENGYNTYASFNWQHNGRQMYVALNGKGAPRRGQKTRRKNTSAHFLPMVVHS
Test [16] relates to glycogen synthase kinase-3 (GSK3A per assay name; protocol says GSK3B). In words: GSK3 binders on small-molecule microarrays, primary screen, biochemical, small-molecule microarray, 635 nm fluorescence, GSK3A (AID 1103). Note: the record names both GSK3A and GSK3B. The settings on record: small-molecule microarray binding, fluorescence 635 nm; higher = more signal.
Test [17] deals with Epidermal growth factor receptor (Homo sapiens) (UniProt P00533). In words: EGFR binders on small-molecule microarrays, primary screen, biochemical, small-molecule microarray, 635 nm fluorescence (AID 1104).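 Note: score merges 667 nm emission intensity with spot signal to noise over triplicate slides.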 The following applies: EGFR binding, higher = more signal.
Chain of Epidermal growth factor receptor (Homo sapiens) (P00533 whole entry, looked up): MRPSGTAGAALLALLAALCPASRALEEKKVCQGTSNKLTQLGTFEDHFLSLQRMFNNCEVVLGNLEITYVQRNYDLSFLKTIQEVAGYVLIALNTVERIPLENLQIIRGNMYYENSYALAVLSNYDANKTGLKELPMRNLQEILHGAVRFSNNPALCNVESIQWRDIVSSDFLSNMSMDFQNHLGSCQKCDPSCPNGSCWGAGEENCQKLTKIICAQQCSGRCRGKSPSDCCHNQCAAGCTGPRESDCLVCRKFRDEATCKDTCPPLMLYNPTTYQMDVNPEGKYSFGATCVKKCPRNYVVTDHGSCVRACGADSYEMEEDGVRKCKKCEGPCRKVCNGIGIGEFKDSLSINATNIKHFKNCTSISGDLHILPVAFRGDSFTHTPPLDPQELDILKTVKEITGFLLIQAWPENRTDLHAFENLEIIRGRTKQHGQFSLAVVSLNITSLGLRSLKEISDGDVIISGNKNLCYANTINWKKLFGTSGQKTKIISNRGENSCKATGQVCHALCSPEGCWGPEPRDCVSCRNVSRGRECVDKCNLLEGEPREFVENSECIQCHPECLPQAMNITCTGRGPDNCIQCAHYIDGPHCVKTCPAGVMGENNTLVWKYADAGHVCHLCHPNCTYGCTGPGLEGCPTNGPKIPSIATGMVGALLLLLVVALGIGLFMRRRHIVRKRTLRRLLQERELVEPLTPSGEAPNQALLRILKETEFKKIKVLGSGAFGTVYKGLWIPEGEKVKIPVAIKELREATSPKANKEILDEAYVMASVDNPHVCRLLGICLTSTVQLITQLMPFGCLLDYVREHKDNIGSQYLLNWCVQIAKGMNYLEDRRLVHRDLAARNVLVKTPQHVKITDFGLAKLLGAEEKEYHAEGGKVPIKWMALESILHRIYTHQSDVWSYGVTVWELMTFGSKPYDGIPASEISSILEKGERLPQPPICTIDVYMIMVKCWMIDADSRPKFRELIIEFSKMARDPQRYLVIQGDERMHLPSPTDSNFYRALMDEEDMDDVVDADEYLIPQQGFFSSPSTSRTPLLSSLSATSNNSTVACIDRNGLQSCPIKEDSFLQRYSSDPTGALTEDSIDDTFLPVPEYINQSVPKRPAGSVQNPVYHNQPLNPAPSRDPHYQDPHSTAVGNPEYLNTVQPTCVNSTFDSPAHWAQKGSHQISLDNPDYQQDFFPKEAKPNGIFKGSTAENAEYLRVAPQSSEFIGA
The target in test [18] is Follistatin-related protein 3 (Homo sapiens) (UniProt O95633). In words: FSTL3 binders on small-molecule microarrays, primary screen, biochemical, small-molecule microarray, 635 nm fluorescence (AID 1105).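 Note: score merges emission near 667 nm and signal to noise per printed spot across three slides.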 The settings on record: FSTL3 binding, higher = more signal.
Chain of Follistatin-related protein 3 (Homo sapiens) (O95633 whole entry, looked up): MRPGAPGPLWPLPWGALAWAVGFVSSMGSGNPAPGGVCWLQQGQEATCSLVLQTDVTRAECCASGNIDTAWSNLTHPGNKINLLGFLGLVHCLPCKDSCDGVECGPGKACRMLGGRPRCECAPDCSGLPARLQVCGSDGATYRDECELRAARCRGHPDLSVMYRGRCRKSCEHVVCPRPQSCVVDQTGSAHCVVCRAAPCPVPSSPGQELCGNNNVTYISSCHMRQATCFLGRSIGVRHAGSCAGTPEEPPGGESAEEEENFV
The target in test [19] is Dickkopf-related protein 1 (Homo sapiens) (UniProt O94907). Description: DKK1 binders on small-molecule microarrays, primary screen, biochemical, small-molecule microarray, 635 nm fluorescence scan (AID 1106).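 Note: score merges emission near 667 nm with signal to noise over three replicate slides.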 The following applies: DKK1 binding, higher = more signal.
Chain of Dickkopf-related protein 1 (Homo sapiens) (O94907 whole entry, looked up): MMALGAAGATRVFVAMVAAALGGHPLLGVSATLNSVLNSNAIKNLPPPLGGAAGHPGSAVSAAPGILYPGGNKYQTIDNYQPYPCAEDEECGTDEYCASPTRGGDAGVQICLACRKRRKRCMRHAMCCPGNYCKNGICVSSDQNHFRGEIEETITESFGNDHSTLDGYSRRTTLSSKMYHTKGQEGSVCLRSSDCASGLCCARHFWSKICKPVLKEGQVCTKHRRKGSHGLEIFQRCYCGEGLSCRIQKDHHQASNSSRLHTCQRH
The test system of test [20] is Inhibin beta A chain (activin A). In words: INHBA (activin A) binders on microarrays, primary screen, biochemical, small-molecule microarray, 635 nm fluorescence scan (AID 1107).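 Note: mouse activin A protein probed at 4.33 µg/mL on printed slides; score merges bound-protein fluorescence near 667 nm with spot signal-to-noise.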 The settings on record: small-molecule microarray binding, higher = more signal.

Chain of Torsin-1A-interacting protein 2 (Homo sapiens) (Q8NFQ8 whole entry, looked up): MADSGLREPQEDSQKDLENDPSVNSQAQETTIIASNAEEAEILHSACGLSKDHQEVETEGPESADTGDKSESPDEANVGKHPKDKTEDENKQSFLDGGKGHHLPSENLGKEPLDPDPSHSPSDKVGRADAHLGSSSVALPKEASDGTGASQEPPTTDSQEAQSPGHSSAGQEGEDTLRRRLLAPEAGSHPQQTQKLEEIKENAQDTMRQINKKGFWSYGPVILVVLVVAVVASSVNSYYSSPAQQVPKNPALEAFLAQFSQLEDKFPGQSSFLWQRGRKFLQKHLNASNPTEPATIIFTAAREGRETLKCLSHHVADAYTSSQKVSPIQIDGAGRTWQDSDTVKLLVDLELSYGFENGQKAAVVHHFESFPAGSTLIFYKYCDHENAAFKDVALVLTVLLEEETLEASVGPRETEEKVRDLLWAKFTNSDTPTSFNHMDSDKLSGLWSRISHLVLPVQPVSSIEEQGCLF

As to `N#Cc1ccc(C(O)C2C=CC3C(=O)N(c4ccccc4)C(=O)C3N2Nc2ccc([N+](=O)[O-])cc2)cc1` (stereo not given), the composite z-score in test [1] was 1.51; in [5] it was 3.13; in [7], 0.0913; in test [8], -0.463; in test [9] it was 1.09; in [10], 0.0522. For the same compound, the composite z-score in test [11] is 1.37; in test [12], 0.904; in [13], 1.16; in test [15], 0.395; in [16] it was 1.09; in [17] it was -0.175. Further, the composite z-score is 0.516 in [18], -0.274 in test [19] and 0.958 in test [20]. The z-score was -0.107 (inactive) in [2]; 0.602 (inactive) in test [3]; 2.45 (inactive) in test [4]; -0.684 (inactive) in [6]; 0.448 (inactive) in [14].

As for `CC(C)C[C@@H]1NC(=O)[C@H]2C[C@@H](C(=O)NCCCCCCNC(=O)CS)[C@@H](c3ccc(O)cc3)N2C1=O`, the composite z-score is 1.54 in test [1]; 2.91 in test [5]; -0.101 in test [7]; 1.14 in [8]; 0.589 in test [9]; -0.0594 in [10]. Besides, the composite z-score in test [11] was 1.47; in test [12] it was -0.0603; in [13] it was -0.121; in test [15] it was 1.13; in test [16], 1.25; in test [17], 1.08. In addition, the composite z-score in test [18] was 1.03; in test [19] it was 0.868; in test [20] it was -1.17. Further, the z-score is 0.107 (inactive) in test [2]; 0.673 (inactive) in test [3]; 0.185 (inactive) in test [4]; 0.205 (inactive) in test [6]; -0.0594 (inactive) in [14].

For the compound `CC(C)c1ccc(NN2C(C(O)C(C)C)C=CC3C(=O)N(c4ccccc4)C(=O)C32)cc1` (stereo not given), the composite z-score in [1] came out at 1.56; in [5], 3.53; in test [7], 0.633; in [8], 0.284; in test [9] it was 1.04; in test [10], 0.516. In addition, the composite z-score in test [11] is 1.06; in test [12] it was 1.26; in [13] it was 1.14; in [15] it was 0.651; in test [16], 1.31; in test [17], 0.389. Besides, the composite z-score in [18] was 0.926; in test [19], -0.103; in test [20], 0.496. Moreover, the z-score is 1.39 (inactive) in [2]; 0.313 (inactive) in [3]; 1.39 (inactive) in [4]; -0.613 (inactive) in test [6]; 0.437 (inactive) in [14].

Take `[N-]=[N+]=NCc1ccccc1[C@H]1OC(c2ccc(OCCCO)cc2)=N[C@@]1(Cc1ccccc1)C(=O)N1CCOCC1`: the composite z-score in [1] turned out to be 1.46; in [5] it was 3.51; in [7] it was 0.254; in [8], 0.316; in test [9], 1.08; in [10] it was 0.266. For the same compound, the composite z-score stood at 1.25 in test [11]; 0.721 in [12]; 0.884 in test [13]; 1.37 in [15]; 1.33 in test [16]; 0.0968 in test [17]. The figures for the composite z-score in test [18], in test [19] and in test [20] were 0.808, -0.0244 and -0.303, respectively. For the same compound, the z-score in test [2] is -2.07 (inactive); in [3] it was -0.21 (inactive); in test [4], -0.0315 (inactive); in test [6], -0.522 (inactive); in test [14], -0.991 (inactive).

For the compound `COc1cc2c(cc1O)C(c1ccc(CN3CCCC3)cc1)N(Cc1ccc([N+](=O)[O-])o1)CC2` (stereo not given), the composite z-score is -0.246 in test [1]; 1.65 in test [5]; -0.299 in test [7]; -0.408 in test [8]; 0.577 in [9]; -0.227 in test [10]. Further, the composite z-score was 1.23 in [11]; -0.276 in [12]; -0.0934 in [13]; 0.116 in test [15]; -0.903 in test [16]; -0.0173 in test [17]. The composite z-score is 0.0429 in test [18], -0.299 in test [19] and -0.289 in [20]. Also, the z-score in test [2] is -0.686 (inactive); in test [3], -2.48 (inactive); in test [4] it was -0.604 (inactive); in [6] it was 0.098 (inactive); in test [14], 0.982 (inactive).

Source of the values: PubChem BioAssay.
